Source: PubChem (The Scripps Research Institute Molecular Screening Center)
Sampled rows, rich in hits. Any-hit rate of the full collection: about 3.5%.
FBW7 activator: activators of human E3 ligase FBW7; AlphaScreen FBW7–phospho-cyclin E peptide binding, activator screen; Q969H0; actives 0.13% (n = 650,000); AID 1259310; normalized activity (activation), % at 26.1 µM; in the data active = normalized activity above about 1.9%;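 also: purified mutant Fbw7 with reduced substrate affinity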
Target sequence (Q969H0 whole entry, looked up): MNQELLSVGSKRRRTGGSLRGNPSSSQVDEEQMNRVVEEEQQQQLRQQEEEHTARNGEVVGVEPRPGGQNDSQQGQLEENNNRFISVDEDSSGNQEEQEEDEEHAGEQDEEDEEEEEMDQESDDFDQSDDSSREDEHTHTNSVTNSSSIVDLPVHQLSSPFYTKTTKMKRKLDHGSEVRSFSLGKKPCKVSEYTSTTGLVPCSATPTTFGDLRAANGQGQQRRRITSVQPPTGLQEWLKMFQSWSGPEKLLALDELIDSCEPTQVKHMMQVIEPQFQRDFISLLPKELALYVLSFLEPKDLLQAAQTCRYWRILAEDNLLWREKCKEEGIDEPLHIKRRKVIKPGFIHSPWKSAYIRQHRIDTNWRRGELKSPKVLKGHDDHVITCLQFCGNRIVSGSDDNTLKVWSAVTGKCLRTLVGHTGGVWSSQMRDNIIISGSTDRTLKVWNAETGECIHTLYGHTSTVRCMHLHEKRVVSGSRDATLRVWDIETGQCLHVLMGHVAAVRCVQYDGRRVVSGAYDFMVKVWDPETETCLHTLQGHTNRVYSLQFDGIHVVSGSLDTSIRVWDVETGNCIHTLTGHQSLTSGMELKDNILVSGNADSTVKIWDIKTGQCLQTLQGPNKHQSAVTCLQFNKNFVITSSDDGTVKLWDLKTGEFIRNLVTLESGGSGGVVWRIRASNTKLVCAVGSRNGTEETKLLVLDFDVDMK
TEAD-YAP block: TEAD-YAP interaction inhibition. AID 1259422. actives 1.4% (n = 640,000). inhibition, % at 9.12 µM. HEK-TIYL cells, TEAD-Gal4/YAP UAS-luciferase luminescence; in the data active = inhibition above about 32%;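 also: 0% = median of test compound wells and 100% = reference inhibitor wells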
GPR151 ag: human GPR151 activation. Q8TDV0. PathHunter beta-arrestin GPR151 cells, luminescence. activation, % at 11.2 µM. actives 1% (n = 650,000). AID 1508602; in the data active = activation above about 4.9%;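 also: 0% = median of compound wells and 100% = cells with positive control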
MITF inh: inhibitors of human MITF; AlphaScreen MITF homodimerization, bead proximity signal; O75030; inhibition, % at 2.6 µM; actives 0.91% (n = 650,000); in the data active = inhibition above about 50%;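 also: 0% = vehicle wells with protein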
The depositor's hits bear a star; . = not tested or not shown.

SMILES | FBW7 activator | TEAD-YAP block | GPR151 ag | MITF inh
O=C(NC(c1ccc(Cl)cc1)c1ccc2cccnc2c1O)C1CCCCC1 (stereo not given) | 0.8 | 14.2 | -0.9 | 11.5
O=C(CC(=O)N/N=C/c1ccc([N+](=O)[O-])cc1)N/N=C/c1ccc([N+](=O)[O-])cc1 | -0.1 | 4.2 | 0.5 | -3.1
CN1CCN(c2cc(-c3ccc(F)cc3)nc(-c3ccncc3)n2)CC1 | 0.4 | -2.5 | -1.4 | 17.9
CCOC(=O)c1c(NC(=O)/C=C/C(N)=O)sc(C)c1C | 0.0 | 45.2* | 1.5 | 6.2
Oc1ccccc1-c1cc(C(F)F)no1 | 0.0 | 10.3 | -0.3 | 14.6
C=CCN(c1ccccc1)S(=O)(=O)c1ccc(F)c(C(=O)NCCc2ccccc2)c1 | -0.1 | 35.2* | -0.3 | 2.4
Cc1ccc(CN2CCC(C(=O)N3CCN(c4cccc(C)c4C)CC3)CC2)o1 | -0.1 | 9.9 | -1.4 | 37.3
O=c1[nH]c(N2CCOCC2)nc2c1CCN(Cc1ccccc1)C2 | 2.7* | 5.8 | -0.5 | 6.6
COc1ccc(CCN2C(=O)CSC2c2ccc(C(C)C)cc2)cc1OC (stereo not given) | -0.1 | 40.3* | 2.0 | -3.4
CC(=O)Nc1ccc(Nc2nc(-c3cccc(N)c3)nc3c2ncn3-c2ccsc2)cc1 | 0.0 | 42.8* | 3.0 | -1.7
OCCNc1nc(-c2cccs2)nc2c1ncn2-c1ccsc1 | 0.2 | 66.8* | 0.0 | 33.2
CC(=O)c1cc2c(cc1NC(=O)c1ccccc1)OCCO2 | 0.2 | -0.1 | -0.5 | 13.3
CN1CCC2(CC1)Oc1ccccc1C1CC(c3ccccc3)=NN12 (stereo not given) | 0.1 | -22.0 | 0.8 | 1.2
Cc1cc2c(c(=O)[nH]1)C(=O)O/C2=C/c1ccc(F)cc1 | -0.2 | -14.0 | -2.2 | -2.3
COc1ccc(Oc2ccc(N3C(=O)c4cccc([N+](=O)[O-])c4C3=O)cc2)cc1 | 0.0 | 0.3 | -0.8 | 6.3
O=C(Nc1ccc(Cc2ccncc2)cc1)c1ccc([N+](=O)[O-])cc1Cl | -0.1 | 36.5* | -0.6 | 3.3
N=C1/C(=C\c2ccc(SCc3ccco3)o2)C(=O)N=C2SC(N3CCOCC3)=NN12 | -0.4 | -0.6 | 1.0 | 62.1*
O=C(NCc1ccncc1)c1ccc2cncc(-c3ccccc3)c2n1 | -0.4 | 71.1* | -0.4 | 4.0
Cc1ccnc(NC(=O)/C=C/c2cccs2)c1 | 0.8 | 55.1* | -6.3 | 16.5
O=C(COc1ccc(Cl)cc1Cl)Nc1ccc(O)cc1 | 0.0 | 32.1* | 1.1 | -3.1
O=C(CSc1nncc2ccccc12)N1CCCCC1 | 0.3 | -43.4 | 2.5 | 5.2
Cn1c(Nc2nccc(Nc3ccc(N4CCOCC4)cc3)n2)nc2ccccc21 | -0.3 | 53.5* | 3.5 | 22.1
COc1cc(OC)nc(OC(Cc2cnccn2)c2cccc(C(F)(F)F)c2)n1 (stereo not given) | 0.7 | 0.3 | -0.4 | -2.5
COc1ccc(C2CC(=O)Nc3n[nH]c(C)c32)cc1 (stereo not given) | 0.1 | 1.9 | -1.0 | -5.4
CN(C)c1ccc(C2NC(=O)c3ccccc3N2)cc1 (stereo not given) | 0.1 | 56.4* | -3.7 | 1.5
SMILES | FBW7 activator | TEAD-YAP block | GPR151 ag | MITF inh
CCNc1c(NC(=O)c2ccccc2C)c(=O)oc2ccccc12 | -0.1 | -3.5 | 0.4 | -0.4
O=C(CSc1nc2ccccc2c(=O)n1CC1COc2ccccc2O1)NC1CCCC1 (stereo not given) | 0.1 | 2.5 | -0.3 | 13.0
Cc1ccc(C(=O)C[n+]2cc(-c3ccc(C)cc3)n3c2CCCCC3)cc1 | 0.2 | 85.6* | -1.2 | 10.3
COC(=O)CSC1=C(C#N)C(c2ccc(C)o2)CC(=O)N1 (stereo not given) | 0.1 | 56.4* | 1.0 | 6.6
Cc1cc(OCCN2CCCC2)ccc1[N+](=O)[O-] | -0.2 | -5.2 | 0.7 | 23.6
COc1ccc(N2C(=O)NC(=O)/C(=C\c3cc(OC)c(O)c(OC)c3)C2=O)cc1 | 2.1* | 7.2 | -0.4 | 2.5
COC(=O)c1c(NC(=O)/C=C/C(=O)O)sc(Cc2ccccc2)c1C | 0.5 | 36.1* | -0.9 | 2.3
Cc1cc(C(=O)N2CCN(c3ccccc3)CC2)n[nH]1 | 0.0 | -1.8 | 0.2 | -1.2
COc1ccc(CCNc2nc(-c3c(C)noc3C)ncc2C)cc1 | 0.1 | 40.9* | 0.5 | -3.6
COc1ccc(CCNc2nc(-c3ccc(OC)nc3)ncc2C)cc1 | -0.1 | 41.4* | -1.7 | 3.5
CCOC(=O)Cc1csc(N/N=C\c2ccc(C(F)(F)F)cc2)n1 | 0.3 | 61.1* | -1.3 | 14.3
COc1ccc2cc3c(N)nn(C(=O)c4ccco4)c3nc2c1 | 0.1 | 59.3* | 1.3 | -0.1
CCC1=NN2C(=N)/C(=C/c3cc(Br)c(OCCOc4ccc(C)cc4)c(OC)c3)C(=O)N=C2S1 | 1.2 | -14.2 | -1.6 | 61.3*
CCCCCCCCCCCCCCCCCC(=O)OCC | . | . | -0.5 | -12.8
COc1cccc(C(=O)Nc2c3c(nn2-c2ccc(C)cc2)CS(=O)C3)c1OC (stereo not given) | 0.2 | -3.7 | 0.8 | 17.9
CCN(CC)C(=O)Nc1ccc2nc(-c3ccco3)c(-c3ccco3)nc2c1 | -0.7 | -0.8 | -0.3 | 73.0*
CC(C)CCOc1ccc(-c2nn(-c3ccccc3)cc2/C=c2\sc3nc(-c4cccnc4)nn3c2=O)cc1 | 0.1 | 6.8 | -1.2 | 11.6
CSc1cc(N)c2c(c1)NC(=O)CS2 | -0.1 | 9.7 | 1.2 | 8.7
Cc1cc(C(=O)N/N=C\c2ccccc2O)n[nH]1 | -1.8 | -42.5 | -0.1 | 29.6
Cc1ccc(C(=O)c2cccc(N)c2)cc1C | 1.1 | 56.6* | -0.6 | 8.3
O=C1NC(=S)N/C1=C/c1cccc(OCc2ccc([N+](=O)[O-])cc2)c1 | 0.0 | -0.4 | -0.3 | -0.4
CC(C)C(=O)NC(c1cccc([N+](=O)[O-])c1)c1ccc2cccnc2c1O (stereo not given) | -1.9 | 73.4* | 0.9 | 54.0*
CC(=O)Nc1ccc(S(=O)(=O)Nc2ccc(C)c(Cl)c2)cc1 | -0.1 | 13.1 | 0.2 | 4.9
CC(C)n1cnc2c(NCc3nc4ccccc4[nH]3)nc(Nc3nccc4ccccc34)nc21 | 0.6 | 42.9* | 0.1 | 4.4
CCOc1ccc(NC(=O)CSc2cn(CCNC(=O)c3ccccc3OC)c3ccccc23)cc1 | -0.2 | 11.4 | -0.2 | -2.0
SMILES | FBW7 activator | TEAD-YAP block | GPR151 ag | MITF inh
Cc1ccc(-c2nc3cc(N)ccc3o2)cc1 | 0.1 | 54.1* | -7.5 | -3.3
COc1ccc(C(Nc2ccccn2)c2ccc3cccnc3c2O)cc1OC (stereo not given) | -1.2 | 70.2* | 0.6 | 36.8
Cc1ccc(S(=O)(=O)N2C(=O)c3ccccc3C2=O)cc1 | 0.2 | 8.1 | -0.1 | 3.3
Cc1nc2sc(-c3ccccc3)cc2c(=O)[nH]1 | -0.1 | 65.6* | -3.9 | -1.4
CCOc1cc(/C=C2/C(=O)ON=C2c2ccccc2)ccc1OC | 0.0 | 3.9 | -0.8 | 66.8*
N=c1nc2n(c3ccccc13)Cc1ccccc1-2 | 0.0 | 71.2* | -1.0 | 7.3
O=S(=O)(c1ccc2c(c1)OCCO2)N1CCCC(N2CCOCC2)C1 (stereo not given) | 0.0 | -7.6 | 0.7 | 2.0
